# PubChem BioAssay
# Calls of active or inactive are those of the source.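 The calls were made as follows, unless noted: active = inhibition above 20% together with a positive visual image hit; inconclusive = visual image hit but inhibition not above 20%; inactive = no visual image hit.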
# Legend:
# [1] = inhibitors of TNFa-induced NFkB p65 translocation, primary screen, imaging, HUVEC, MLSMR starter and 10KST1 sets (AID 438); conditions: HUVEC TNFa-induced p65 nuclear translocation; cell count: measured here: nuclei count (cytotoxicity indicator), at 2.08 µM; inhibition: at 2 µM, stronger effect = higher value, 0% TNFa-plus-vehicle, 100% no-TNFa wells;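 also: compound added about 3h40 before a 20 min TNFalpha stimulation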;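 as to inhibition: signal is the nuclear over cytoplasmic p65 intensity ratio per well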
# [2] = inhibitors of mutant huntingtin aggregation, primary screen, imaging, exon1htt(103Q)mCFP cells, high-content imaging (AID 483;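 active = visual image review flags a hit and inhibition of aggregation exceeds 20%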;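 also: compound exposure lasted 3 days before fixation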;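 as to nuclei count: percent of the per-plate median nuclei count of sample wells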); conditions: exon1htt(103Q)mCFP cell line, aggregate imaging, at 2 µM; inhibition of aggregation: stronger effect = higher value; nuclei count: measured here: cell count, toxicity
# [3] = inhibitors of E-selectin induction by TNFa, primary screen, imaging, HUVEC, immunofluorescence, MLSMR starter and 10KST1 sets (AID 487;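 active = visually confirmed hit in the image check and inhibition above 20%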;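 as to inhibition: signal is fraction of cell area covered by stained E-selectin grains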;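 as to nuclei count: 100% = median nuclei count of all wells on the same plate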); conditions: HUVEC TNFalpha-induced E-selectin immunofluorescence imaging, at 2 µM; inhibition: stronger effect = higher value; nuclei count: measured here: cell number, toxicity
# [4] = target: Voltage-gated potassium channel subunit beta-2 (Rattus norvegicus) (UniProt P62483); test: KvBeta enzyme negative modulators, primary screen, biochemical, NADPH fluorescence (AID 622;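 active = fluorescence slope higher than the sample average by over 3 SD, cut at about -0.22 in these data, passing the limit was not always enough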;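 also: slope of raw intensity against log time taken from 70 to 1610 s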); conditions: recombinant KvBeta, 4-cyanobenzaldehyde reduction, at 10 µM, stronger effect = higher value
# Sequence of Voltage-gated potassium channel subunit beta-2 (Rattus norvegicus) (P62483 whole entry, looked up): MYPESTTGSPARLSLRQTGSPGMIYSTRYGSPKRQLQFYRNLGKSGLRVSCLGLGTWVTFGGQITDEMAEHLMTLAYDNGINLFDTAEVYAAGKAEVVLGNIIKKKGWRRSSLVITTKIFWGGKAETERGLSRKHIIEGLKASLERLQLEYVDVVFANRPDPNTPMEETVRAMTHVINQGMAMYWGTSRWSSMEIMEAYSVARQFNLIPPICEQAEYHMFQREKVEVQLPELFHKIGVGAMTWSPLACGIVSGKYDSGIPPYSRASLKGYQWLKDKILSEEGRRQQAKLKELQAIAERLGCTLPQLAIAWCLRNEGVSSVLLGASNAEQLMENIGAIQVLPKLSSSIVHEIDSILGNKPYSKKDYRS
# [5] = target: Voltage-gated potassium channel subunit beta-2 (Rattus norvegicus) (UniProt P62483); test: KvBeta positive modulators, primary screen, biochemical, NADPH fluorescence (AID 623;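 active = NADPH fluorescence slope more negative than the mean of all samples by about 3 SD, 99.7% confidence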;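 also: fluorescence intensity change per second fitted from 20 to 320 s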); conditions: Recombinant KvBeta, NADPH fluorescence decrease slope, 10 min; at 10 µM; stronger effect = lower value
# [6] = target: Alpha-2C adrenergic receptor (Homo sapiens) (UniProt P18825); test: modulators of alpha2C/GIRK thallium flux, primary screen, cell-based, HEK293 alpha2C/GIRK1/2 (AID 624;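 active = fluorescence slope after compound addition differing from the mean of all screened samples at 99.7% confidence, in either direction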;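 also: slope of fluorescence ratio to pre-addition baseline per second over 15 to 24 s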); conditions: thallium flux BTC fluorescence, at 10 µM, actives lie on both sides
# Sequence of Alpha-2C adrenergic receptor (Homo sapiens) (P18825 whole entry, looked up): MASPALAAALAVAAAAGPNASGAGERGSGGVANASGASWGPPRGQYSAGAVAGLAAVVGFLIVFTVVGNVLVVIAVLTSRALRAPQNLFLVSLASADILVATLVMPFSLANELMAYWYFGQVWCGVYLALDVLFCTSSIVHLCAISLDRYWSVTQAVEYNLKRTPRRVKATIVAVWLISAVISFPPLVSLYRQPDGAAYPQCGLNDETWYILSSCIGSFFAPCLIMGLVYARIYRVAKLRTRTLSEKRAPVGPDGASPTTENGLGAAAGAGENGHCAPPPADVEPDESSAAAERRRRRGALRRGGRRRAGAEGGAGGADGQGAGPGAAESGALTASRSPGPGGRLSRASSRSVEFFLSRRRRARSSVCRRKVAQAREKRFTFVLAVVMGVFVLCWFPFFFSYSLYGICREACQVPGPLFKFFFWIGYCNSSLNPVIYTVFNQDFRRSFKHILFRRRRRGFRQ
# [7] = inhibitors of Sendai virus-induced IRF3 signaling, primary screen, TLR/RLR signaling modifier project, cell-based, Sendai virus stimulus, luciferase, 10K MLSCN set (AID 602276;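 active = inhibition at or above 50% at 10 µM; inactive = inhibition below 50%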;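 also: firefly luciferase from ISG56 promoter only with Renilla not read in this screen; 0% = Sendai virus plus DMSO and 100% = medium plus DMSO without virus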); conditions: HEK293 RL24 IRF3 luciferase reporter, at 10 µM, stronger effect = higher value
# [8] = inhibitors of poly I:C-induced TLR3 signaling, primary screen, cell-based, poly I:C stimulus, luciferase, 10K MLSCN set (AID 602277;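 active = inhibition of the reporter signal at or above 50%; inactive = inhibition below 50%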); conditions: HEK293-TLR3 RL24 IRF3 luciferase reporter, at 10 µM, stronger effect = higher value
Structure (SMILES),cell count [1],inhibition [1],inhibition of aggregation [2],nuclei count [2] [%],inhibition [3],nuclei count [3] [%],fluorescence slope [4],NADPH fluorescence slope [5],slope [6],inhibition [7],inhibition [8]
O=C(Nc1ccc(N2CCCC2)cc1)c1ccc(Br)o1,303,-8.4% (inactive),36.8% (inactive),94.4,-59.6% (inactive),94.7,-0.398 (inactive),-6.5e-05 (inactive),0.00868 (inactive),-34% (inactive),-152% (inactive)
O=C(O)C1CCCN1c1ncnc2c1oc1ccccc12 (stereo not drawn),626,-4.4% (inactive),11.5% (inactive),101,22.9% (inactive),96.9,-0.503 (inactive),-1.8e-05 (inactive),0.00455 (inactive),5.71% (inactive),5.35% (inactive)
CCOC(=O)c1sc(NC(=O)CSc2nnnn2-c2ccccc2)c(C(=O)OCC)c1C,425,-1.3% (inactive),12.5% (inactive),96.5,-467% (inactive),156,-0.567 (inactive),1.2e-05 (inactive),0.00928 (inactive),-15.7% (inactive),-15.7% (inactive)
CN1C(=O)C(O)(CC(=O)c2ccc(F)cc2)c2cc(Br)ccc21 (stereo not drawn),580,6% (inactive),22.6% (inactive),69.5,16.6% (inactive),97.6,-0.436 (inactive),-7.2e-05 (inactive),0.0055 (inactive),22.4% (inactive),41.2% (inactive)
COc1ccc(-c2nnc(SCC(=O)N3CCOCC3)o2)cc1OC,603,19% (inactive),-39.9% (inactive),86.5,38.5% (inactive),78.3,-0.54 (inactive),1.3e-05 (inactive),0.0068 (inactive),-13.3% (inactive),4.93% (inactive)
Cc1ccc(S(=O)(=O)N2CCN(C(=O)CN3CCOCC3)C2C(C)C)cc1 (stereo not drawn),309,-5% (inactive),-6.9% (inactive),105,-99.4% (inactive),105,-0.621 (inactive),6.8e-06 (inactive),0.0064 (inactive),4.53% (inactive),12.9% (inactive)
COc1cc(CN2CCSCC2)cc(OC)c1OC,642,-1.9% (inactive),12.3% (inactive),60.4,-13.9% (inactive),98.2,-0.486 (inactive),2.1e-05 (inactive),0.00258 (inactive),-4.06% (inactive),20% (inactive)
Nc1nc(Nc2ccc(Cl)cc2Cl)nc(C(F)(F)F)n1,348,0.6% (inactive),-0.7% (inactive),96.9,-19.5% (inactive),105,-0.348 (inactive),-1.8e-06 (inactive),0.00538 (inactive),-32.5% (inactive),-84.9% (inactive)
COc1ccc(CCNC(=O)C2CCCN(c3nn4c(=O)cc(C)nc4s3)C2)cc1OC (stereo not drawn),371,-4% (inactive),10.8% (inactive),94.9,-9% (inactive),100,-0.403 (inactive),-5.9e-05 (inactive),0.0045 (inactive),19.7% (inactive),16.7% (inactive)
O=C(CSc1nnnn1C1CCCC1)Nc1cccc(NC(=O)c2ccco2)c1,747,-15.8% (inactive),21.9% (inactive),56.9,-76.4% (inactive),132,-0.329 (inactive),2.2e-05 (inactive),0.00506 (inactive),5.72% (inactive),9.32% (inactive)
Cc1ccc(C2CC(c3ccc(C)cc3)n3nc(N)nc3N2)cc1 (stereo not drawn),871,2.8% (inactive),15.1% (inactive),95.1,-71.7% (inactive),116,-0.613 (inactive),-1.7e-05 (inactive),0.00808 (inactive),-11.6% (inactive),0.814% (inactive)
Cc1cc(C)c(C#N)c(SCC(=O)Nc2ccc(S(=O)(=O)Nc3onc(C)c3C)cc2)n1,607,2.9% (inactive),3.9% (inactive),103,-59.1% (inactive),122,-0.448 (inactive),1.9e-05 (inactive),0.00553 (inactive),9.61% (inactive),24.3% (inactive)
O=C1CC(c2ccsc2)c2cc3c(cc2N1)OCCO3 (stereo not drawn),623,0% (inactive),-4.2% (inactive),87.6,-78.5% (inactive),129,-0.556 (inactive),-2.5e-05 (inactive),0.0063 (inactive),1.12% (inactive),21.1% (inactive)
COc1ccccc1OCc1ccc(C(=O)Nc2ccncc2)o1,729,-7.3% (inactive),-9.4% (inactive),83.1,-69% (inactive),120,-0.508 (inactive),-5.2e-05 (inactive),0.00528 (inactive),8.87% (inactive),-20.1% (inactive)
COCCNC(=O)C(C)N(c1ccc(Oc2ccccc2)cc1)S(C)(=O)=O (stereo not drawn),333,2.5% (inactive),-15.1% (inactive),98.6,-21.7% (inactive),111,-0.445 (inactive),-6.4e-05 (inactive),0.00568 (inactive),14.7% (inactive),23.7% (inactive)
S=C(c1ccc(N2CCOCC2)cc1)N1CCCCC1,375,-1.3% (inactive),4.1% (inactive),111,-68.1% (inactive),111,-0.535 (inactive),-2e-05 (inactive),0.00689 (inactive),-29.8% (inactive),-15.7% (inactive)
CCOC(=O)c1ccccc1NC(=O)c1c(O)c2ccccc2n(CC)c1=O,649,-12.8% (inactive),-35.3% (inactive),101,20.2% (inactive),120,-0.489 (inactive),-0.000195 (inactive),0.00747 (inactive),-2.85% (inactive),9.26% (inactive)
CCOc1ccccc1N1CCN(C(=O)c2ccncc2)CC1,428,-1.5% (inactive),12.2% (inactive),90.1,11.7% (inactive),105,-0.421 (inactive),-0.000112 (inactive),0.00573 (inactive),-5.17% (inactive),15.5% (inactive)
COc1ccc(C(=O)c2coc3ccc(O)c(CN4CCCCC4)c23)cc1,828,-6.8% (inactive),-9.1% (inactive),108,-25.2% (inactive),112,-0.597 (inactive),-1.2e-05 (inactive),0.00458 (inactive),-9.24% (inactive),-15.8% (inactive)
CCOC(=O)c1c(COC(=O)c2ccco2)nc2ccccc2[n+]1[O-],570,8.9% (inactive),8.4% (inactive),107,-31.9% (inactive),120,-0.392 (inactive),-4.6e-05 (inactive),0.00397 (inactive),17.9% (inactive),15.1% (inactive)
O=C(C(Cc1ccccc1)n1cccc1)N1CCCCCC1 (stereo not drawn),690,-1.6% (inactive),8.2% (inactive),104,-42.3% (inactive),115,-0.517 (inactive),-1.7e-05 (inactive),0.00572 (inactive),3.28% (inactive),25.3% (inactive)
Cc1ccc(-c2nc3cc(NC(=O)C(C)C)ccc3o2)cc1,290,-6.7% (inactive),14.3% (inactive),98.3,29.7% (inactive),87.7,-0.319 (inactive),-3e-05 (inactive),0.0055 (inactive),-10.9% (inactive),-66.2% (inactive)
COc1ccc(C(=O)NCc2nnc(SC)n2C2CCCCC2)cc1,591,-2.4% (inactive),-1.1% (inactive),96,-35.7% (inactive),101,-0.521 (inactive),-3.9e-05 (inactive),0.00737 (inactive),18.8% (inactive),26% (inactive)
Cc1ccc2c(c1)NC(=O)C(CC(=O)NCCCN1CCN(c3cc(Cl)ccc3C)CC1)O2 (stereo not drawn),640,4.1% (inactive),-19% (inactive),82.6,8.8% (inactive),123,-0.55 (inactive),3.4e-05 (inactive),0.00483 (inactive),-15.5% (inactive),-8.91% (inactive)
CC(C)(C)c1cc(NS(=O)(=O)c2ccc3c(c2)OCCO3)on1,574,-2.4% (inactive),5.3% (inactive),104,-81.6% (inactive),167,-0.586 (inactive),-2.5e-06 (inactive),0.0066 (inactive),11.1% (inactive),20.1% (inactive)
CCOC(=O)c1cc2c(=O)n3ccccc3nc2n(CCCOC)c1=NC(=O)C(C)(C)C,656,2.6% (inactive),39.3% (active),86.8,-203% (inactive),95.3,-0.348 (inactive),7.9e-06 (inactive),0.00456 (inactive),7.96% (inactive),16.3% (inactive)
CCOc1ccc(NCCC(=O)c2ccc3c(c2)OCO3)cc1,624,-5.4% (inactive),29.9% (inactive),96.9,0% (inactive),103,-0.326 (inactive),8.4e-06 (inactive),0.00304 (inactive),2.87% (inactive),12.5% (inactive)
CC(=O)NCc1ccc(C(=O)CSc2nnc(-c3ccncc3)n2Cc2ccccc2)o1,461,-1.1% (inactive),16.2% (inactive),96,-25.7% (inactive),127,-0.59 (inactive),-5.8e-05 (inactive),0.00604 (inactive),12.6% (inactive),20.5% (inactive)
